Potency, max response and outcome data for eight compounds are collected here from PubChem BioAssay (Tox21).

A short description of assay [1]: qHTS RealTime-Glo MT Cell Viability Assay in HepG2 cells - 40 hour (AID 1224870). Note: nearly all actives have a fitted effect of over 50% in size. Note: potency is the fitted concentration of half-maximal effect. Put shortly: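 Real-time viability: cells seeded at 600 per well together with NanoLuc and cell-permeant prosubstrate, compounds added after 5 h incubation. Luminescence tracked at 0, 8, 16, 24, 32 and 40 h of exposure.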
Assay [2] in a line: A CellTox Green Cytotoxicity Assay to monitor cytotoxicity in HEK293 cells - 40 hour (AID 1224871). Note: nearly all actives have a fitted effect of over 45% in size. Note: potency is the fitted concentration of half-maximal effect. A digest of the protocol: (§1)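 Fluorescence from a DNA-binding dye excluded by viable cells was measured repeatedly in the same HEK293 wells (600 cells/well) during continuous compound exposure at 37 C. Each assay gives one read point: 0, 8, 16, 24, 32 or 40 h.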
Assay [3] in a line: qHTS RealTime-Glo MT Cell Viability Assay in HEK293 cells - 40 hour (AID 1224874). For max response: % is set by controls: 0 for no effect and ±100 for the full control effect. Note: nearly all actives have a fitted effect of over 50% in size. Note: potency is the fitted concentration of half-maximal effect. Particulars: RealTime-Glo luminescence; max response: stronger effect = lower value. A digest of the protocol:
(§2)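 Luminescence, which tracks viable cell number through reduction of the prosubstrate to a NanoLuc substrate, was read over continuous 37 C culture. Cells (600/well) were premixed with reagent and rested 5 h before 23 nL of compound in DMSO was pinned.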
For orientation: In qHTS, concentration-response curves come from the screen itself.

Assay [4] in a line: A CellTox Green Cytotoxicity Assay to monitor cytotoxicity in HepG2 cells - 16 hour (AID 1224876). Note: nearly all actives have a fitted effect of over 45% in size. Note: potency is the fitted concentration of half-maximal effect. Put shortly:
(§3)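 Real-time cytotoxicity: fluorescence of a cell-impermeant cyanine dye binding DNA of dead HepG2 cells, measured repeatedly (0–40 h) during compound exposure at 37 C. Cells seeded 600/well with reagent, dosed after 5 h.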

The nature of assay [5]: qHTS RealTime-Glo MT Cell Viability Assay in HepG2 cells - 32 hour (AID 1224877). Note: nearly all actives have a fitted effect of over 55% in size. Note: potency is the fitted concentration of half-maximal effect. Put shortly:
(§4)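 HepG2 cells (600/well) were dispensed with RealTime-Glo reagents, incubated 5 h at 37 °C, then treated with compounds in DMSO for up to 40 h. Nonlytic NanoLuc luminescence reflecting viable cells was read at each stated time point.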

A short description of assay [6]: qHTS RealTime-Glo MT Cell Viability Assay in HEK293 cells - 0 hour (AID 1224880). Note: top concentration of the series differs between compounds; % is set by controls: 0 for no effect and ±100 for the full control effect; nearly all actives have a fitted effect of over 45% in size. A digest of the protocol:
as §2

A short description of assay [7]: A CellTox Green Cytotoxicity Assay to monitor cytotoxicity in HEK293 cells - 16 hour (AID 1224888). Note: nearly all actives have a fitted effect of over 35% in size. Note: potency is the fitted concentration of half-maximal effect. Put shortly:
as §1

A short description of assay [8]: qHTS RealTime-Glo MT Cell Viability Assay in HepG2 cells - 0 hour (AID 1224889). Note: % is set by controls: 0 for no effect and ±100 for the full control effect; nearly all actives have a fitted effect of over 50% in size. A digest of the protocol:
as §4

Assay [9] can be described thus: A CellTox Green Cytotoxicity Assay to monitor cytotoxicity in HepG2 cells - 8 hour (AID 1224890). Note: nearly all actives have a fitted effect of over 45% in size. Note: potency is the fitted concentration of half-maximal effect. Put shortly:
as §3

Assay [10] is described as follows: qHTS assay to identify small molecule antagonists of the androgen receptor (AR) signaling pathway using the MDA cell line in the presence of 0.5 nM R1881 - cell viability counter screen (AID 1259242). A digest of the protocol: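 Live-cell protease activity was measured by CellTiter-Fluor fluorescence after 30 min. Before that, MDA-kb2 MMTV-luciferase cells had 16 hr at 37C without CO2, exposed to test compounds and 0.5 nM R1881 final.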

Assay [11] is described as follows: qHTS assay to identify small molecule HDAC inhibitors - cell viability counter screen (AID 1259365). Note: series mostly up to about 92 µM; % is set by controls: 0 for no effect and ±100 for the full control effect; nearly all actives have a fitted effect of over 50% in size. A digest of the protocol:
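Luminescence from CellTiter-Glo, developed 30min at room temperature, reports viability of wild-type HCT-116 cells treated 2hr with compounds at 37 C and 5% CO2 after overnight plating.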

Assay [12] in a line: qHTS assay to identify small molecule agonists or antagonists of the thyroid stimulating hormone receptor (TSHR) signaling pathway - wild type cell line counter screen (AID 1259384; calls by dose curve; note: % is set by controls: 0 for no effect and ±100 for the full control effect). Put shortly: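 Counter screen in untransfected Hek293: compounds (15-point titration, triplicate) plus phosphodiesterase inhibitor Ro20-1724 added after 18 h plating; 30 min RT. Intracellular cAMP via competitive d2/cryptate immunoassay, 1 h incubation.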

Assay [13] can be described thus: qHTS assay to identify small molecule agonists of the estrogen receptor alpha (ER-alpha) signaling pathway in the presence of an antagonist - cell viability counter screen (AID 1259386). Note: series mostly up to about 92 µM; % is set by controls: 0 for no effect and ±100 for the full control effect; nearly all actives have a fitted effect of over 30% in size. Put shortly: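 Compounds tested at 15 concentrations for 22 h at 37C alongside 10.0nM (final) ICI-182,780 antagonist, in VM7Luc4E2 cells grown in phenol red-free, charcoal-stripped medium. Viability read by CellTiter-Fluor fluorescence after 1 h reagent incubation.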

Assay [14] in a line: qHTS assay to identify small molecule antagonists of the TGF-beta/Smad signaling pathway - cell viability counter screen (AID 1346824). A digest of the protocol:
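Cytotoxicity counter-screen run in the same wells as the beta-lactamase Smad reporter read: CellTiter-Glo luminescence after 30 min at room temperature. HEK 293T SBE-bla cells had 5 hr compound exposure at 37 C with TGF-beta1 (0.25 ng/mL stock).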

A short description of assay [15]: qHTS assay to identify small molecule agonists of the TGF-beta/Smad signaling pathway - cell viability counter screen (AID 1346829). Put shortly:
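SBE-bla HEK 293T cells plated overnight, compound exposure 5 hr at 37 C. Viability read in the same wells by CellTiter-Glo luminescence after 30 min at room temperature, following the beta-lactamase read.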

Assay [16] is described as follows: qHTS assay to identify small molecule agonists of the TGF-beta/Smad signaling pathway (AID 1346859; active = well fitted activation curve with a large enough effect in the signal ratio in the repeat runs, not every such curve was filed as active; the % refers to the signal ratio; note: series mostly up to about 77 µM; % is set by controls: 0 for no effect and ±100 for the full control effect). Put shortly:
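SBE-bla HEK 293T, 4,000 cells/well, plated o/n; cpd in DMSO, 5 hr, 37 C/5% CO2; B/G FRET substrate 2 hr RT; ex 405, em 460/530 nm.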

Assay [17] concerns the target Voltage-gated inwardly rectifying potassium channel KCNH2 (Homo sapiens) (UniProt Q12809). Description: Human Ether-a-go-go-Related Gene (hERG) channel small molecule antagonists: fluorescence cell-based qHTS assay (AID 1671200). Note: nearly all actives have a fitted effect of over 50% in size. Note: potency is the fitted concentration of half-maximal effect. A digest of the protocol: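 Channel function was assessed by thallium flux. Cells seeded the previous day and kept at 37 C took up FluxOR II dye over 1 h in the dark at room temperature, then sat another 10 min before stimulation.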
(The hERG channel carries a current that helps repolarise heart muscle cells.)

Assay [18] can be described thus: qHTS assay to identify small molecule agonists of the AP-1 signaling pathway - cell viability counter screen (AID 1159525; calls by dose curve; note: nearly all actives have a fitted effect of over 55% in size; note: potency is the fitted concentration of half-maximal effect). A digest of the protocol: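 Intracellular ATP by Cell Titer Glo luminescence (30 min, RT) in the same ME-180 AP-1-bla wells after the 5 h compound exposure at 37 °C. Normalised to tetra n-octyl ammonium bromide and DMSO controls.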
Assay [19] in a line: qHTS assay to identify small molecule antagonists of the sonic hedgehog signaling (Shh) pathway (AID 1259369; calls by dose curve). A digest of the protocol: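 Antagonist mode: compound added to 3T3 Gli1-Luc cells followed by conditioned-medium stimulation, 24 h at 37 C, 5% CO2. Inhibition taken as loss of Gli1-driven luciferase luminescence.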
A short description of assay [20]: qHTS assay to identify small molecule agonists of the estrogen related receptor signaling pathway with the pleiotropic PPARgamma coactivator (PGC) from Tox21 10K library (AID 1224842). Note: % is set by controls: 0 for no effect and ±100 for the full control effect; nearly all actives have a fitted effect of over 15% in size. A digest of the protocol:
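Luminescence from One-Glo (30 min, room temperature) measured after PGC/ERR cells had 18 h at 37 C with pinned compound (23 nL in DMSO). Cells had been seeded at 2,000 per well and pre-incubated 6 h.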

Where “and” joins values, the source holds several entries; their conditions need not be identical. Equal entries are not always repeated. Unmarked numbers belong to inactive results. Records with an inconclusive call do not appear. Calls of active or inactive are those of the source. Unless noted, calls come from the whole dose curve; as a rule, active = well fitted curve in the direction sought with a large enough effect in the repeat runs; inconclusive = weak or mixed curves; inactive = no such curve, though single readings can be large; an effect the other way counts as inactive or inconclusive.

Chain of Voltage-gated inwardly rectifying potassium channel KCNH2 (Homo sapiens) (Q12809 whole entry, looked up): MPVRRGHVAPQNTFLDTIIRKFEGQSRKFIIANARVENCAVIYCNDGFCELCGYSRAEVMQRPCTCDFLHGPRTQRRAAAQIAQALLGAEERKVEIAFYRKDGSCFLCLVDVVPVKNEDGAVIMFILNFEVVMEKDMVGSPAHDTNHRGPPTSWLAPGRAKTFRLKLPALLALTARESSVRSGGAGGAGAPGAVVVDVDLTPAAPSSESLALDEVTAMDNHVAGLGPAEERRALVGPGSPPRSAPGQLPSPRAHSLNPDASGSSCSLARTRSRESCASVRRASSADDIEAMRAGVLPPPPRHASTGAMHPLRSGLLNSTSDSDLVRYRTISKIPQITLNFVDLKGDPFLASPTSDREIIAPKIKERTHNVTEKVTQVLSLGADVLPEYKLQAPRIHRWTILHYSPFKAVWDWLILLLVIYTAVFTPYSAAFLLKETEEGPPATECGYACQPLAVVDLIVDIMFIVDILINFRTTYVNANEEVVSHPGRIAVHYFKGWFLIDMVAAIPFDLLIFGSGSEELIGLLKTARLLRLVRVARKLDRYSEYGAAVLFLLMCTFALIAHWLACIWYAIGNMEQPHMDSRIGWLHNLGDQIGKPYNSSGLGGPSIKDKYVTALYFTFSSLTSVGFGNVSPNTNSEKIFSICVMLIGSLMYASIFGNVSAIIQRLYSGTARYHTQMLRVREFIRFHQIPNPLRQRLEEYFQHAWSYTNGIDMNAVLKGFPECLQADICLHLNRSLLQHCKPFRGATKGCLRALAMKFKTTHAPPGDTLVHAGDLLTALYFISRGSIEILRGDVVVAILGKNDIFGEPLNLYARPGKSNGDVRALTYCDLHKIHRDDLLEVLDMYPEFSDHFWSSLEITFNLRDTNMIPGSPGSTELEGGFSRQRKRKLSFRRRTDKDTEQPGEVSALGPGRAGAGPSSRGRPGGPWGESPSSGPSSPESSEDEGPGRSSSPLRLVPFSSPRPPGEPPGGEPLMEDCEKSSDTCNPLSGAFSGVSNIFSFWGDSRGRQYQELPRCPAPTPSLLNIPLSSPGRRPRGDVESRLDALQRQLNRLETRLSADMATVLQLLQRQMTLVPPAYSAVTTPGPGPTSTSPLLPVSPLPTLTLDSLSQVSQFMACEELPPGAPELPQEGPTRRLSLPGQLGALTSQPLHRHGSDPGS

On to `O=C1C(I)=CC(=C(c2cc(I)c(O)c(I)c2)c2ccccc2C(=O)O)C=C1I`, for which the Potency result in [1], in assay [2], in [4], in assay [5], in assay [7] and in assay [8] was “inactive” throughout. Further, the Potency result in [9], in assay [10], in assay [13], in assay [14] and in [17] was “inactive” throughout. In addition, the max response in assay [3] was -8.4%. For the same compound, the compound was called inactive in assay [6], in assay [11], in assay [12], in assay [15] and in [16].
`OCC(c1ccc(Cl)cc1)c1ccc(Cl)cc1`: the Potency in assay [18] is 49 µM (active); in [2] it was 43.6 µM (active); in assay [3], 38.9 µM (active); in [4] it was 43.6 µM (active); in [7] it was 24.5 µM (active); in [9], 49 µM (active). For the same compound, the results for the Potency in assay [19] and in assay [17] were 24.3 µM (active) and 43.6 µM (active), respectively. Also, the compound was classed as inactive in [6], in assay [11], in [12], in assay [15] and in assay [16]. For the same compound, the Potency result in [8], in assay [10], in assay [13] and in assay [14] was “inactive” throughout.
As to `O=C(Nc1ccccc1-c1ccc(Cl)cc1)c1cccnc1Cl`, the Potency entry in assay [18], in assay [20], in assay [1], in assay [5], in [10] and in assay [13] was “inactive” throughout. Besides, the Potency result in assay [17] is “inactive”. Further, the Potency in assay [4] and in assay [9] was 41.2 µM (active) throughout. For the same compound, the compound was called inactive in [6], in assay [11], in [12] and in [16].
For the compound `CC1COC(Cn2cncn2)(c2ccc(Oc3ccc(Cl)cc3)cc2Cl)O1` (stereo not drawn), the Potency result in assay [18], in assay [20], in assay [4], in assay [7] and in [9] was “inactive” throughout. Also, the Potency in [2] was 49 µM (active); in [3], 17.4 µM (active); in assay [19] it was 3.44 µM (active); in assay [17], 21.9 µM (active). In addition, the compound was called inactive in [6], in assay [11], in [12], in [15] and in [16].
For `COc1ccc(C(c2ccc(OC)cc2)C(Cl)(Cl)Cl)cc1`, the Potency entry in [20], in assay [1], in assay [2], in assay [4], in assay [7] and in assay [8] was “inactive” throughout. For the same compound, the Potency result in [9], in assay [10] and in assay [14] was “inactive” throughout. Also, the Potency is 52.6 µM (active) in [3] and 21.6 µM (active) in assay [19]. The compound was called inactive in assay [6], in assay [11], in assay [12], in assay [15] and in assay [16].
On to `CC(c1ccccc1)(c1ccc(O)cc1)c1ccc(O)cc1`, for which the Potency is 49 µM (active) in assay [18], 43.6 µM (active) in [3] and 21.7 µM (active) in [19]. The Potency result in [20], in [1], in [5], in assay [8], in [10] and in assay [13] was “inactive” in each case. Moreover, the Potency result in assay [14] and in [17] was “inactive” each time. Further, the outcome in assay [11], in assay [12], in assay [15] and in assay [16] was inactive.
Take `CN1CSC(=S)N(C)C1`: the Potency entry in assay [20], in assay [4], in assay [7], in [8], in assay [9] and in assay [13] was “inactive” each time. The Potency result in assay [14] and in assay [17] was “inactive” each time. Besides, the Potency was 12.3 µM (active) in assay [1]; 6.88 µM (active) and 12.3 µM (active) in [2]; 13.7 µM (active) and 21.8 µM (active) in assay [3]; 15.4 µM (active) in [5]; 342 nM (active) and 1.08 µM (active) in assay [19]. The call in assay [6], in assay [11], in assay [12], in assay [15] and in [16] was inactive.
As for `ClC1=C(Cl)[C@]2(Cl)[C@@H]3[C@@H](Cl)[C@H]4O[C@H]4[C@@H]3C1(Cl)C2(Cl)Cl`, the Potency in [18] was 49 µM (active); in assay [2], 54.9 µM (active); in [19] it was 48.6 µM (active); in assay [17] it was 54.9 µM (active). Also, the Potency entry in assay [20], in [8], in assay [10], in assay [13] and in [14] was “inactive” throughout. Further, the call in [6], in assay [11], in [15] and in assay [16] was inactive.
